Bioassay records (PubChem BioAssay)
Sampled rows, rich in hits. Any-hit rate of the full collection: about 4.8%.
DAX1 inh-1: inhibits human nuclear receptor DAX1. HEK293 Gal4-DAX1 luciferase reporter, luminescence. inhibition, % at 6.75 µM. 340,000 tested, 0.99% active;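 active means inhibition above the mean over all tested compounds plus 3 SD, cut at about 4.2% in these data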;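 further: 0% = DAX1-transfected cells with DMSO and 100% = empty-vector control cells with DMSO; inhibition shows as a rise in luminescence from relieved DAX1 repression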
Target sequence (P51843 207-470 limits assumed): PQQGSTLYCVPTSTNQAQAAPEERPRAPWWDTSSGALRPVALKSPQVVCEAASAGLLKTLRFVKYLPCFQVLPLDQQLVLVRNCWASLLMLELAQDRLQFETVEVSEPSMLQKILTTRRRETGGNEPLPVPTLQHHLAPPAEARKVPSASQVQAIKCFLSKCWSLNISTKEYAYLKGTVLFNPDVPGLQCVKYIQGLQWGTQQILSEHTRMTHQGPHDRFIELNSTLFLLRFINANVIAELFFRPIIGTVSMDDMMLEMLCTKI
ssDAF-12 act: activates DAF-12 receptor from parasite S. stercoralis; AID 652126; 370,000 tested, 1% active; HEK293 ssDAF-12/GRIP1 lit1-tk-luc reporter, luminescence; % of 3 µM dafachronic acid response; activation, % at 6.8 µM;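 active means activation above the mean over all tested compounds plus 3 SD, cut at about 0.9% in these data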;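 further: 0% = DMSO-only wells and 100% = 3 µM delta7-dafachronic acid wells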
hgDAF-12 ag: hgDAF-12 agonism, primary luciferase screen. HEK293 GAL4-hgDAF12 UAS-luciferase reporter, agonist luminescence; normalized to butyrate control. 370,000 tested, 1.8% active. activation, % at 6.8 µM;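 active means activation above a cutoff set at the mean of all screened compounds plus 3 SD, cut at about 10% in these data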;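 further: 0% = DMSO wells and 100% = sodium butyrate wells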
DAX1 inh-2: DAX1 (NR0B1) inhibition, primary screen. HEK293T StAR-luciferase reporter, SF-1/DAX-1 repression relief. inhibition, % at 6.8 µM. 370,000 tested, 1.1% active;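 active means inhibition above the mean over all tested compounds plus 3 SD, cut at about 3.6% in these data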;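 further: 0% = DAX-1 cells with DMSO and 100% = cells lacking DAX-1 with DMSO; higher inhibition means more luminescence from relief of DAX-1 repression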
SMARCA2 act: activators of SMARCA2 function. MG213 cells, MMTV-luciferase reporter, dexamethasone, overnight. activation, % at 9.1 µM. 370,000 tested, 1% active. AID 652017; in the data active means activation above about 7.8%;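 further: 0% = vehicle wells and 100% = reference activator wells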
hcDAF12 agonist: activators of H. contortus DAF-12 nuclear receptor. AID 652067. HEK293 hcDAF-12 lit1-tk-luc reporter, luminescence; 0% DMSO, 100% Δ7-dafachronic acid. activation, % at 6.8 µM. 370,000 tested, 1.4% active;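 active means activation above the mean of all tested compounds plus 3 SD, cut at about 5.5% in these data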;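 further: 100% = response to 3 µM Δ7-dafachronic acid high control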
LXR ag: LXR-beta agonism as hcDAF-12 counter-screen; 3,400 tested, under 10 active; AID 743027; activation, % at 6.8 µM; shares compounds with hcDAF12 agonist; HEK293 Gal4-LXR tk-luc reporter, luminescence, 24 h; normalized: DMSO 0%, positive control 100%;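 active means mean percent activation of the reporter above a cutoff set as the average over tested compounds plus their standard deviation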
hcDAF12 ag: hcDAF-12 agonism, confirmation assay. shares compounds with hcDAF12 agonist. AID 743032. HEK293 hcDAF-12 lit1-tk-luc reporter, luminescence; % of Δ7-dafachronic acid response. activation, % at 6.8 µM. 3,400 tested, 61% active;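 active means mean activation across triplicate tests above the threshold derived from the earlier primary screen, cut at about 5.5% in these data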;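 further: 0% = DMSO only wells and 100% = 3 µM Δ7-dafachronic acid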
hgDAF12 conf: hgDAF-12 agonism, confirmation assay. activation, % at 6.8 µM. 3,300 tested, 80% active. HEK293 GAL4-hgDAF12 luciferase reporter, agonist mode; percent of butyrate response. shares compounds with hgDAF-12 ag;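 active means mean activation over triplicate wells above the hit cutoff derived from the earlier primary screen, cut at about 11% in these data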;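 further: 0% = DMSO low control and 100% = 2 mM sodium butyrate high control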
LXR ag 2: LXR-beta agonism as DAF-12 counter-screen; shares compounds with hgDAF-12 ag; HEK293 Gal4-LXR luciferase reporter, 24 h; activation, % at 6.8 µM; 3,300 tested, under 10 active;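 active means mean activation of the triplicate above a set limit carried over from the primary screen, none filed active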
Numbers without * were called inactive; · = no result shown.

SMILES	DAX1 inh-1	ssDAF-12 act	hgDAF-12 ag	DAX1 inh-2	SMARCA2 act	hcDAF12 agonist	LXR ag	hcDAF12 ag	hgDAF12 conf	LXR ag 2
Cc1ccc(-c2nc(N/N=C/c3cccnc3)c3ccccc3n2)cc1	-2	2.9*	14*	1	2	13*	2	12*	21*	1
CCc1ccc(-c2cc(C(=O)O)c3ccccc3n2)s1	-1	1.1*	17*	2	5	11*	1	9.1*	14*	1
N=c1sccn1CC(=O)NC(c1ccccc1)c1ccccc1	-1	-2	-2	-1	-1	-2	·	·	·	·
CN1CCN(C(=S)NC(=O)/C=C/c2ccccc2Cl)CC1	0	0	-1	0	1	2	·	·	·	·
CCN(CC)c1ccc(NC(=O)c2cccnc2)cc1	0	-1	4	1	-3	1	·	·	·	·
CC(CCc1ccccc1)NC(=O)COC(=O)c1cccs1 (stereo not given)	0	-2	-1	0	1	-1	·	·	·	·
CSc1ncc(Cl)c(C(=O)Nc2ccccc2Cl)n1	3	-2	-4	0	-1	3	·	·	·	·
C/C(=N\NC(=O)c1cccc(Cl)c1)c1cccc(NC(=O)c2ccco2)c1	4	0	7	1	6	2	·	·	·	·
CCN(CC)S(=O)(=O)c1ccc(C(=O)OCC(=O)Nc2ccc(-c3nc4ccc(C)cc4s3)cc2)cc1	0	0	14*	4.0*	1	7.6*	2	8.9*	23*	1
CC(=O)Nc1ccc(NC(=O)c2ccc(S(=O)(=O)N(C)c3ccccc3)cc2)cc1	0	-1	-4	-2	0	-2	·	·	·	·
Cc1cccc(S(=O)(=O)Nc2nc3ccccc3nc2Nc2cccc(C(=O)O)c2)c1	1	-1	1	1	0	2	·	·	·	·
CC(=O)NC(CC(=O)Nc1ccc(S(=O)(=O)Nc2nccs2)cc1)c1ccccc1 (stereo not given)	1	-1	-2	0	-1	-1	·	·	·	·
Cc1ccc(Nc2nc(-c3ccc(F)cc3)cs2)nc1	6.4*	2.7*	14*	2	0	18*	1	11*	18*	1
Nc1c(-c2ccc(Cl)cc2)cnn1-c1ccccc1	3	1	10	2	3	3	·	·	·	·
Nc1ccc(C(=O)N2CCCC2)cc1	-1	-1	8	0	-1	-2	·	·	·	·
COc1ccc(C2=Nc3ccccc3N(C(=O)c3ccc4ncccc4c3)C2C(=O)NC2CCCC2)cc1 (stereo not given)	·	2.3*	18*	2	-2	9.7*	1	10*	12*	0
Cc1ccc(-c2cc(-c3cccs3)[nH]n2)c(O)c1	3	2.3*	19*	4.3*	6	19*	2	13*	21*	1
CCc1sc(C(=O)Nc2nccs2)cc1C	2	0.9*	19*	2	5	6.7*	1	6.7*	21*	1
COc1ccc(OC)c(-c2nc(C(=O)NC3CCN(Cc4ccccc4)CC3)cc3c2[nH]c2ccccc23)c1	1	-2	-1	1	-1	-1	·	·	·	·
CC1(C)S/C(=N/N=C/c2cccs2)NC1=O	0	-1	0	-1	3	-1	·	·	·	·
CSc1ccccc1-c1nnc(-c2ccc(C)cc2)o1	2	1.7*	15*	3	-1	10*	1	8.8*	15*	1
O=C(O)C(=O)/C(=C\c1ccsc1)c1ccc2ccccc2n1	2	3.2*	16*	3	3	23*	1	14*	20*	1
COc1ccccc1OCC(=O)Nc1ccc2c(c1)OCO2	-1	-1	2	1	3	-1	·	·	·	·
Cc1noc(C)c1C(=O)OCC(=O)NC(=O)NC12CC3CC(CC(C3)C1)C2	0	-1	1	0	-3	-2	·	·	·	·
O=C(Nc1nc2ccc(F)cc2s1)c1cccs1	1	2.7*	18*	3	-1	19*	1	8.1*	19*	1
SMILES	DAX1 inh-1	ssDAF-12 act	hgDAF-12 ag	DAX1 inh-2	SMARCA2 act	hcDAF12 agonist	LXR ag	hcDAF12 ag	hgDAF12 conf	LXR ag 2
Cc1nc2ccccc2n1Cc1ccccc1Br	-3	-2	-7	-1	-6	-5	·	·	·	·
Cc1ccc(COc2ccc(C)nc2[N+](=O)[O-])cc1	·	0	14*	2	6	9.6*	1	7.3*	14*	1
C=CCSc1nnc(-c2cccnc2)o1	0	-1	3	0	1	1	·	·	·	·
O=c1[nH]c(N/N=C\c2ccc(F)cc2)nc2ccccc12	3	1.6*	15*	4	4	8.4*	1	5	18*	1
Cc1ccc(Cl)cc1NS(=O)(=O)c1cc2[nH]c(=O)c(=O)[nH]c2cc1C	-1	-1	2	-1	-1	-1	·	·	·	·
Cn1ccc(NC(=O)c2ccc(Cl)cc2)n1	0	-1	7	3	0	0	·	·	·	·
Cc1ccc(-c2nc3ccc(Cl)cn3c2Cc2cccc(Cl)c2)cc1	·	0	14*	4.1*	1	6.6*	1	3	8	0
COc1ccc(CC(=O)Nc2ccc3nc(SC)sc3c2)cc1OC	-1	-1	-3	1	-2	1	·	·	·	·
Cc1ccc2oc(-c3ccccc3)c(C(=O)O)c(=O)c2c1	2	0	18*	3	2	6.7*	1	6.1*	18*	1
Cc1ccc(Nc2nc3ccccc3s2)c(C)c1	0	1.2*	21*	4	0	9.1*	2	9.6*	22*	1
